This is part of a sample that, as a whole, favours compounds with a hit. Of some 83,000 tested, about 20% had one in any assay.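 Percent growth is the endpoint: 0 to 100 indicates growth inhibition (40 means 60% inhibition), 0 means no net growth, and negative values indicate cell death.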 Activity calls are given as the source filed them. Rule for the calls: active = growth percent below 10; inactive = the rest.
System: MALME-3M melanoma
Assay: NCI-60 one-dose screen, 48 h (100 = growth as untreated, 0 = no growth, -100 = all killed)
Conditions: 10 µM unless noted

SMILES	growth
C=C(CC(=O)OC)C(C)=O	128% (inactive)
O=C1/C(=C\c2cn(CC(O)CN3CCCCC3)c3ccccc23)c2ccccc2N1c1c(Cl)cccc1Cl (stereo not given)	-65.9% (active)
CC/C=C(\C)C(CCC)(CN=O)C(=O)OCC (stereo not given)	105% (inactive)
CN(C)C(=S)Sc1ccc([N+](=O)[O-])cc1[N+](=O)[O-]	-4.06% (active)

System: MDA-MB-231 breast
Assay: as above
Conditions: 10 µM unless noted

SMILES	growth
CC(C)C1=NOC(=O)C1=Cc1cn(-c2ccccc2)nc1-c1ccccc1	97.4% (inactive)
CCN(CC)CCCNCc1cc(-c2ccccc2)nc2ccccc12	31.3% (inactive)
CCOC(=O)CCC[P+](c1ccccc1)(c1ccccc1)c1ccccc1	80.9% (inactive)
Cc1cccc(C[C@H](NC(=O)Nc2ccc(Cl)cc2F)C(=O)N[C@@H]2C(=O)N3C[C@H](O)C[C@H]3C(=O)N3CCN(C)C[C@H]3C(=O)N[C@@H](C)C(=O)N3C[C@H](C)C[C@H]3C(=O)O[C@H]2C)c1	22.4% (inactive)
COc1cc(C)cc2oc3oc(=O)c(C(=O)c4cc5cc(Br)ccc5o4)cc3c(=O)c12	105% (inactive)
COc1ccc(CC(C#N)c2ccc(Cl)cc2)cc1 (stereo not given)	79.7% (inactive)
Nc1nc(SCc2cccc([N+](=O)[O-])c2)c2[nH]cnc2n1	103% (inactive)
COC(=O)[C@]12CCC(C)(C)C[C@H]1C1=CC[C@@H]3[C@@]4(C)C/C(=C/c5cccnc5)C(=O)C(C)(C)[C@@H]4CC[C@@]3(C)[C@]1(C)CC2	-55.7% [100 µM] (active)
Cn1cc(-c2nnc(-c3cn(C)c4ncccc34)o2)c2ccccc21	38.5% (inactive)
Cc1ccc(C2=C/C(=C/c3ccc(Br)cc3)C(=O)N2CCc2ccc(S(N)(=O)=O)cc2)cc1	90.4% (inactive)
COc1ccc2nc3cc(Cl)ccc3c(Nc3ccc(O)cc3)c2c1	84.4% (inactive)
CCCCN(CC)CC(CC)Nc1cc(OC)cc2cccnc12 (stereo not given)	115% (inactive)
O=C(Nc1cccc2ccccc12)c1cc2ccccc2cc1O	-22.1% (active)
C=C(C)[C@@H]1CC[C@]2(COCCC#N)CC[C@]3(C)[C@H](CC[C@@H]4[C@@](C)(CCCNCCC#N)[C@H](C(=C)C)CC[C@]43C)[C@@H]12	13.9% [100 µM] (inactive)
Cc1ccc(-c2cn(C/C=C3\C=CN(S(=O)(=O)c4ccccc4)CC3)nn2)cc1	97.5% (inactive)
CN(C)c1ccc(-c2ccc(-c3ccc(C(=N)N)cc3)s2)cc1	-29.6% (active)
CCOC(=O)c1nn(C2CCCCO2)c2ccc(NC(=O)CN3CCOCC3)cc12 (stereo not given)	102% (inactive)
Cn1cc(-c2noc(-c3cn(C)c4ncc(Br)cc34)n2)c2cc(Cl)ccc21	57.2% (inactive)

SMILES	growth
Cc1cc2c(C(C)C)c(O)c(O)c(C=NCc3ccoc3)c2c(O)c1-c1c(C)cc2c(C(C)C)c(O)c(O)c(C=NCc3ccco3)c2c1O	31.8% (inactive)
Cc1cccc(C[C@H](NC(=O)Nc2ccc(C)cc2F)C(=O)N[C@@H]2C(=O)N3C[C@H](O)C[C@H]3C(=O)N3CCN(C)C[C@H]3C(=O)N[C@@H](C)C(=O)N3C[C@H](C)C[C@H]3C(=O)O[C@H]2C)c1	18.7% (inactive)
COc1cc2c(c(Br)c1N)-c1cc(Br)c(N)cc1C2=O	29.2% (inactive)
CCN(CC)CCSC(=O)C(O)(c1ccccc1)C1CCCC1 (stereo not given)	97.9% (inactive)
CCN(CC)CCCOc1ccc2c(c1)O/C(=C\c1cccc(OC)c1)C2=O	87.1% (inactive)
CCOC(=O)/C(C#N)=C(\C)CCc1ccccc1	109% (inactive)
O=C(CCN1CCCCC1)c1ccc(Cl)cc1	104% (inactive)
C[C@H]1[C@H](C)CC[C@]2(C(=O)O)CC[C@]3(C)C(=CC[C@@H]4[C@@]5(C)C/C(=C/c6ccco6)C(=O)C(C)(C)[C@@H]5CC[C@]43C)[C@H]12	-81.5% [100 µM] (active)
Cc1ccc(NC(=O)N[C@@H](Cc2cc(F)cc(F)c2)C(=O)N[C@@H]2C(=O)N3CCC[C@H]3C(=O)N3CCOC[C@H]3C(=O)N[C@@H](C)C(=O)N3C[C@H](C)C[C@H]3C(=O)O[C@H]2C)cc1	9.97% (active)
CCCCOC(=O)c1c(C)[nH]c(/C=C2\N=C(c3ccc[nH]3)C=C2OC)c1C	-49.7% (active)
O=C(O)c1cn(C2CC2)c2cc(N3CCN(Cc4cc(Cl)ccc4O)CC3)c(F)cc2c1=O	71.3% (inactive)
C[n+]1cccc(NC(=O)c2ccc3ccc4ccc(C(=O)Nc5ccc[n+](C)c5)nc4c3n2)c1	33.2% (inactive)
O=c1cc(-c2ccccc2)oc2cc(OCc3cn(Cc4ccc(F)cc4)nn3)cc(O)c12	12% [100 µM] (inactive)
CCc1ccc(NC(=O)N[C@@H](Cc2cc(F)cc(F)c2)C(=O)N[C@@H]2C(=O)N3C[C@H](O)C[C@H]3C(=O)N3CCOC[C@H]3C(=O)N[C@@H](C)C(=O)N3C[C@H](C)C[C@H]3C(=O)O[C@H]2C)cc1	16.1% (inactive)
C=C(CC(=O)OC)C(C)=O	94.8% (inactive)
O=C1/C(=C\c2cn(CC(O)CN3CCCCC3)c3ccccc23)c2ccccc2N1c1c(Cl)cccc1Cl (stereo not given)	-81.6% (active)
CC/C=C(\C)C(CCC)(CN=O)C(=O)OCC (stereo not given)	94.8% (inactive)
CN(C)C(=S)Sc1ccc([N+](=O)[O-])cc1[N+](=O)[O-]	44.3% (inactive)
